Screening data from PubChem.
Only some compounds are listed: those with a hit (about 15% of all), similar ones and a draw of the others.
Sm TGR inh: inhibitors of Schistosoma mansoni thioredoxin glutathione reductase; 360,000 tested, 3% active; purified TGR, DTNB reduction, TNB absorbance 405 nm; Q962Y6; Potency, µM (titrated, usually from 114 µM), inactives show at the highest dose activity change, negative = inhibition, usual class: inhibitors; note: potency is the fitted concentration of half-maximal effect; % is set by controls: 0 for no effect and ±100 for the full control effect; nearly all actives have a fitted effect of over 60% in size
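TGR 20 nM + NADPH 100 uM (dispensed conc.), cpd preinc 15 min RT; start with NADPH (500 uM addition) then DTNB (15 mM addition). Kinetic TNB absorbance, 405 nm filter. Four-parameter Hill fit across titration.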
Pf growth 48h: P. falciparum growth inhibition at 48 hours (one generation). AID 504832. Potency, µM (doses to about 28.7 µM), inactives show at the highest dose activity change, negative = inhibition, most hits filed as inhibitors. P. falciparum luciferase growth in erythrocytes, 48 h. 310,000 tested, 5.9% active; note: potency is the fitted concentration of half-maximal effect; % is set by controls: 0 for no effect and ±100 for the full control effect
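Compounds are pin-transferred into medium, infected erythrocytes (2% hematocrit, 0.1% parasitemia final) are added, and plates sit one parasite generation at 37 C in 5% CO2. Detection reagent is then added and luminescence measured.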
Pf growth 96h: inhibits malaria parasite growth, 96 h. Potency, µM (top dose mostly 28.7 µM), for the others: top-dose activity change, negative = inhibition, actives largely listed as inhibitors. AID 504834. P. falciparum luciferase reporter growth, 96 h. 320,000 tested, 6.9% active; note: potency is the fitted concentration of half-maximal effect; % is set by controls: 0 for no effect and ±100 for the full control effect
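Two-generation exposure (96 h) targets delayed-death phenotype. Reporter parasites carrying integrated firefly luciferase, in red cells at 2% hematocrit and 0.05% parasitemia final, kept at 37 C, 5% CO2; luminescence loss indicates inhibition.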
HCV inh: HCV inhibition | Huh7.5.1 HCVcc-Cre infection, luciferase reporter, 44 h | Potency, µM (titrated, usually from 41.8 µM), without a hit: at the top dose activity change, negative = inhibition, hits mostly inhibitors | 340,000 tested, 3.4% active | AID 651820; note: potency is the fitted concentration of half-maximal effect; % is set by controls: 0 for no effect and ±100 for the full control effect
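Cells (1,000/well) were plated 4 h before compound, then infected with HCVcc-Cre virus (~0.5 moi). After 44 h further culture, infection was read as luciferase luminescence following a 15 min substrate incubation at room temperature.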
HCMV inh: inhibitors of human cytomegalovirus; HFF cells, HCMV-luciferase reporter, 72 h; stronger effect = lower value; activity change, negative = inhibition, % at 57.5 µM; 410,000 tested, 4.5% active; in the data active = activity change below about -60%; inconclusive = no clear call, values can overlap the other calls; inactive = above about -39%; note: % is set by controls: 0 for no effect and ±100 for the full control effect
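Steps: HFFs plated, 16 h 37C; compounds added; HCMV-luciferase added to MOI 1 PFU/cell; 72 h 37C; OneGlo reagent, 5 min room temperature; luminescence read, normalized to controls.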
SARS PLpro yeast: SARS-CoV PLP inhibition in yeast; S. cerevisiae expressing SARS-CoV PLpro, growth rescue; Potency, µM (highest dose often 32.9 µM), for the others: top-dose activity, positive = growth rescue, actives largely listed as activators; 330,000 tested, 0.19% active; calls by dose curve; note: potency is the fitted concentration of half-maximal effect; 0% is about no effect; nearly all actives have a fitted effect of over 55% in size
The depositor's hits bear a star; [ ] = remark or other dose. Unless noted, calls come from the whole dose curve; as a rule, active = well fitted curve in the direction sought with a large enough effect; inconclusive = small, poorly fitted or top-dose-only effect, or another doubt; inactive = no such curve, though single readings can be large; an effect the other way counts as inactive or inconclusive.

O=C(CCN1C(=O)c2cccc([N+](=O)[O-])c2C1=O)NC1CCCCCC1 was read as HCV inh 0.3%, HCMV inh -19.7 and SARS PLpro yeast 3.5%.
Screening COc1ccc(C2=C/C(=C\c3cccc(OC(C)=O)c3)C(=O)O2)cc1 returned Sm TGR inh -33.7%, Pf growth 48h 17.9%, Pf growth 96h inconclusive, HCV inh 3.8%, HCMV inh -65.0* and SARS PLpro yeast -0.2%.
`CC(=O)c1ccc(NC(=O)CC2Nc3cc(C)c(C)cc3NC2=O)cc1` (centres undefined) gave Sm TGR inh 8.2% and HCMV inh -14.9.
Screening Cc1cc(C)n2nc(C)c(-c3ccccc3)c2n1 returned HCV inh -28.9% and HCMV inh 0.0.
`COc1ccc(Oc2cnc3ccccc3n2)cc1` gave Sm TGR inh -2.4%, Pf growth 48h 131.8%, Pf growth 96h 157.0%, HCV inh -20.2%, HCMV inh -63.1* and SARS PLpro yeast -5.3%.
For O=C(CCCCn1c(=O)c2ccccc2n(Cc2ccc(F)cc2)c1=O)NCc1ccco1 the results were Sm TGR inh -23.3%, Pf growth 48h inconclusive, Pf growth 96h 3.29µM*, HCV inh inconclusive, HCMV inh -38.5 and SARS PLpro yeast 1.6%.
For CC(C)c1ccc(NC(=O)c2cccnc2)cc1 the results were Sm TGR inh -20.2%, Pf growth 48h 125.4%, Pf growth 96h 7.38µM*, HCV inh 4.4%, HCMV inh 34.1 and SARS PLpro yeast -3.7%.
COc1ccc(OCC(O)CNC(C)c2ccccc2)cc1 (centres undefined) was read as Sm TGR inh 14.3%, Pf growth 48h -16.1%, Pf growth 96h inconclusive, HCV inh -28.9%, HCMV inh inconclusive and SARS PLpro yeast -1.8%.
Screening COc1ccc(OC)c(-c2nnc(-c3ccc(C)o3)o2)c1 returned Sm TGR inh inconclusive, Pf growth 48h 10.4µM*, Pf growth 96h 183.1%, HCV inh inconclusive, HCMV inh 84.3 and SARS PLpro yeast -5.3%.
O=S(=O)(c1ccccc1)N1[C@@H]2CC[C@@H](C2)[C@H]1c1nc2c(OCC3CCOCC3)cccc2[nH]1 was read as HCMV inh 0.9.
For CCOC(=O)C1=CCC(c2cccn2C(=O)OC(C)(C)C)N(S(=O)(=O)c2ccc(C)cc2)C1 (centres undefined) the results were HCMV inh 30.8.
Screening O=C(NC(c1ccccc1)c1ccccc1)c1ccc(=O)[nH]n1 returned Sm TGR inh 2.6%, Pf growth 48h -11.8%, Pf growth 96h 32.0%, HCV inh 4.8%, HCMV inh -22.8 and SARS PLpro yeast -1.0%.
Screening CCCCc1nn2c(=O)cc(COC(=O)C3CCCCC3)nc2s1 returned Sm TGR inh 6.2% and HCMV inh 11.6.
`CCc1ccc([C@@H]2C[C@H]3[C@@H](CN2S(=O)(=O)c2ccc(C)cc2)C(=O)C[C@@H](c2ccc(Cl)cc2)N3S(=O)(=O)c2ccc(C)cc2)cc1` gave HCMV inh 7.8.
Cc1cccn2c(=O)c(C(=O)NCCc3ccccc3)cnc12 was read as Sm TGR inh 1.5% and HCMV inh 44.7.
For CCOC(=O)c1c(-c2ccccc2Cl)csc1NC(=O)c1cc(S(=O)(=O)N2CCOCC2)ccc1C the results were Sm TGR inh -4.3%, Pf growth 48h 14.7µM*, Pf growth 96h inconclusive, HCV inh inconclusive, HCMV inh inconclusive and SARS PLpro yeast 7.9%.
For CC1=Nc2cc(C(=O)NCCCOC(C)C)ccc2Sc2ccccc21 the results were Sm TGR inh 0.3%, Pf growth 48h inconclusive, Pf growth 96h inconclusive, HCV inh -10.0%, HCMV inh active and SARS PLpro yeast 0.9%.
Screening CC(C)(C)C1CCC(=NNC(=S)NCc2ccccc2)CC1 (centres undefined) returned Sm TGR inh -15.2%, Pf growth 48h inconclusive, Pf growth 96h inconclusive, HCV inh 4.1%, HCMV inh -62.5* and SARS PLpro yeast 17.8%.
Screening CCOC(=O)c1ccc(NC(=O)COC(=O)c2cccc(Oc3ccccc3)c2)cc1 returned Sm TGR inh 0.5%, Pf growth 48h -12.0%, Pf growth 96h -9.4%, HCV inh -27.8%, HCMV inh 1.4 and SARS PLpro yeast 0.4%.
`Clc1ccc2[nH]c3c(c2c1)CNCC3` gave Sm TGR inh -34.1%, Pf growth 48h 4.4%[0.00184 µM], Pf growth 96h inconclusive, HCV inh inconclusive, HCMV inh 2.9 and SARS PLpro yeast -2.6%.
For COc1ccc(N2CCN(C3CCCN(Cc4ccc(F)cc4Cl)C3)CC2)cc1 (centres undefined) the results were Sm TGR inh -9.3%, Pf growth 48h inconclusive, Pf growth 96h inconclusive, HCV inh inconclusive, HCMV inh -4.2 and SARS PLpro yeast -0.2%.
CCNC(=S)Nc1ccc(Cl)cc1Cl was read as Sm TGR inh 44.7µM*, Pf growth 48h 6.8%, Pf growth 96h -19.8%, HCV inh -3.6%, HCMV inh -64.9* and SARS PLpro yeast inconclusive.
Screening COc1ccc(C(=O)N/C(=C\c2ccco2)C(=O)NC2CCS(=O)(=O)C2)cc1 (centres undefined) returned Sm TGR inh inconclusive, Pf growth 48h -20.5%, Pf growth 96h inconclusive, HCV inh 8.3%, HCMV inh -0.8 and SARS PLpro yeast 0.7%.
Screening Cc1onc(-c2c(F)cccc2Cl)c1C(=O)ONC(=O)c1ccco1 returned Sm TGR inh 12.6µM*, Pf growth 48h 6.4%, Pf growth 96h 8.2%, HCV inh 7.0%, HCMV inh 14.9 and SARS PLpro yeast -2.8%.
Oc1ccc(O)c2c1C1c3ccccc3C2c2ccccc21 was read as Sm TGR inh 5.01µM*, Pf growth 48h inconclusive, Pf growth 96h 0.0% and SARS PLpro yeast -14.8%.
For Nc1nc(CN2CCN(Cc3ccccc3)CC2)nc(Nc2ccc3c(c2)OCCO3)n1 the results were Sm TGR inh inconclusive, Pf growth 48h -24.7%, HCV inh -15.9%, HCMV inh 15.8 and SARS PLpro yeast 3.7%.
CC(NC(=O)C1CC12CCC2)c1ccccc1 (centres undefined) was read as Sm TGR inh 2.1%, Pf growth 48h 8.8%, Pf growth 96h 35.6%, HCV inh 5.5%, HCMV inh -61.0* and SARS PLpro yeast 9.0%.
`Cc1ccc(Nc2nc3ccccc3n3cnnc23)cc1C` gave Sm TGR inh 0.8%, Pf growth 96h -0.2%, HCV inh 4.8%, HCMV inh 20.6 and SARS PLpro yeast 0.3%.
